Molecules are shown by their SMILES. About 2,500 (1.9%) of roughly 130,000 compounds were called active. The sample holds actives, similar compounds and a random draw of the others, so the mix is not that of the screen. Unmarked numbers belong to inactive results.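 How the source made its calls: active means signal ratio slope over the read window, or its plate-corrected B-score, at least 3 SD from the plate mean, either direction; inactive means the rest.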

In this assay the target is ATP-sensitive inward rectifier potassium channel 1 (Homo sapiens) (UniProt P48048). The assay is described as follows: ROMK potassium channel modulators, primary screen, cell-based, thallium flux, MLSMR library (AID 1918).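 Further: B-score of the F/F0 ratio slope over 7 to 12 s after thallium.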 To be noted: Tet-inducible ROMK, thallium flux fluorescence; at 10 µM; actives lie on both sides.
Sequence of ATP-sensitive inward rectifier potassium channel 1 (Homo sapiens) (P48048 whole entry, looked up): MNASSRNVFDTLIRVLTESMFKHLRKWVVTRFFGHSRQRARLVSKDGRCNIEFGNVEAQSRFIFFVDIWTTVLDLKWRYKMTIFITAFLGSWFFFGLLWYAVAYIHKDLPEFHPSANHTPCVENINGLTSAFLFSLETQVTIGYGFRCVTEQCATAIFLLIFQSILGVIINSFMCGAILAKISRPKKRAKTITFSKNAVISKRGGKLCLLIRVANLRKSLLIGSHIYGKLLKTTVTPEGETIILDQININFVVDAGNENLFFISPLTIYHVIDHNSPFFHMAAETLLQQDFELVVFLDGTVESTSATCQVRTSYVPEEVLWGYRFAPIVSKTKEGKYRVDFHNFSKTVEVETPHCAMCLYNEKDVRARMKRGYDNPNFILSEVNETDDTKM
For `COC(=O)C(C)C1Sc2ccccc2NC1=O` (stereo not given), the B-score is -0.193.

`COCCNC(=O)c1ccc(-n2c(SCc3cccnc3)nc3ccccc3c2=O)cc1`: the B-score is -0.255.

`COc1ccccc1-n1c(=S)[nH]c2c(sc(=S)n2-c2ccc(C)cc2C)c1=O`: the B-score is 2.35 (active).

As for `COc1ccc(NC(=O)COc2ccc(C(=O)OCC(=O)N(C)C3CCS(=O)(=O)C3)cc2OC)cc1` (stereo not given), the B-score was 0.348.

As to `Cc1nc(COc2cccc(Cl)c2)sc1C(=O)/C=C/N(C)C`, the B-score was -0.0177.

Turning to `COCCN(CCOC)C(=S)Nc1ccccc1Cl`, the B-score is 0.00438.

With `Cc1ccc(N(CC(O)CN2CCCC2)S(=O)(=O)c2ccccc2)cc1` (stereo not given), the B-score is -0.891.

For the molecule `CCOC(=O)C(C)Oc1cccc2c(=O)n(CC(=O)NCCc3ccc(OC)c(OC)c3)ccc12` (stereo not given), the B-score was -0.831.

As to `COc1ccc(C2=CC(c3cccc(OC)c3)n3nnnc3N2)cc1` (stereo not given), the B-score is -4.22 (active).

Consider `CN(C)/C=C(/C(=O)c1ccc(Cl)c(Cl)c1)c1nnnn1-c1ccccc1`, for which the B-score was -2.28 (active).

In the case of `CSCCNCc1cn(-c2ccc(F)cc2F)nc1-c1ccccc1C`, the B-score was -0.924.

For the molecule `O=C(COc1ccccc1)Nc1ccc(N2CCN(C(=O)c3cccs3)CC2)cc1`, the B-score was -0.916.

Regarding `Cc1ccc(OCC(=O)NNC(=S)NCc2ccccc2)cc1`, the B-score was 0.804.

With `CCC(C)NC(=O)Cn1nc(C(F)(F)F)c2c1CCC2` (stereo not given), the B-score was -0.0332.

`COc1cccc(CC2(CO)CCCN(CC3=Cc4cc(OC)ccc4OC3)C2)c1` (stereo not given): the B-score was -0.447.

For the molecule `CCOC(=O)c1sc(NC(=O)COc2ncnc3ccccc23)c(C(=O)OCC)c1C`, the B-score is 0.196.

`FC(F)(F)c1cccc(Cc2noc(CN3CCC(N4CCCCC4)CC3)n2)c1`: the B-score was -0.1.

In the case of `CCN(CC)CC1(O)CCN(C(=O)c2ccc(Cl)c(Cl)c2)CC1`, the B-score was 0.898.

Regarding `COc1ccccc1C(c1nnnn1CC1CCCO1)N1CCN(c2ccccc2)CC1` (stereo not given), the B-score is -0.18.

Turning to `Cc1ccc(C(=O)N2CCCC(c3ccccc3)=N2)cc1`, the B-score was -0.95.

As for `Cc1cccc(OP(=O)(Nc2c(C)n(C)n(-c3ccccc3)c2=O)Oc2cccc(C)c2)c1`, the B-score is -0.868.

In the case of `COc1ccc(/C=C/C(=O)N2CCCC2)cc1OC`, the B-score was 1.08.

On to `COC(=O)c1c(C)oc(C)c1S(=O)(=O)NCc1ccc(Cl)cc1`, for which the B-score was -0.884.

As to `C(=N\N1CCN(c2ccccn2)CC1)/C1=C(N2CCOCC2)C(=C/c2ccccc2)/CC1`, the B-score was -0.00313.

As to `CN1CCN(c2ccc(S(=O)(=O)N3CCCCC3)cc2NC(=O)Cc2ccccc2F)CC1`, the B-score is -4.06 (active).

As for `O=C(CN1C(=O)NC2(CCCCCC2)C1=O)NC1CC1`, the B-score was -0.159.

Turning to `O=C(CN1CCC(O)(c2ccccc2)CC1)Nc1ccc2c(c1)OCCO2`, the B-score is 0.414.

As for `CCC(C(=O)Nc1ccc(C(C)C)cc1)c1ccccc1` (stereo not given), the B-score is -0.192.

Take `CCc1nnc(NC(=O)CSc2nc(SC)ns2)s1`: the B-score was -0.0846.

`CCOc1cc(/C=C(/C#N)c2ccc(Cl)cc2)cc(Cl)c1OCC(=O)O`: the B-score was 1.07.

With `COc1cc2sc(C)nc2cc1C`, the B-score was 1.46.

`COCCNC(=O)/C(C#N)=C/c1cccc(OCc2ccccc2)c1`: the B-score was -2.75 (active).

For the molecule `COc1ccc(-c2[nH]ncc2CN(C)Cc2c(C)n[nH]c2C)c(OC)c1`, the B-score was 1.28 (active).

As for `CC(C)CCN1CCN(C/C=C/c2ccco2)CC1CCO` (stereo not given), the B-score was 0.0943.

Take `CSc1cccc(NC(=S)N(C(C)C)C(C)c2ccccn2)c1` (stereo not given): the B-score is -0.872.

For the molecule `CCOC(=O)CSc1nc2c(sc(=S)n2CCc2ccccc2)c(=O)n1Cc1ccco1`, the B-score was 0.0111.

On to `O=C(CCS(=O)(=O)Cc1ccccc1)Nc1ccc2c(c1)OCCO2`, for which the B-score is 0.0737.

Turning to `CCOC(=O)c1ccc(-c2ccc(C(=O)Nc3cccnc3)o2)cc1`, the B-score was 0.149.

With `COc1ccc(Cl)cc1C(=O)NNC(=S)NC(=O)/C=C/c1ccco1`, the B-score was 1.26.

Take `O=C(CSc1nnnn1-c1ccc(O)cc1)N1N=C(c2ccc3ccccc3c2)CC1c1ccccc1` (stereo not given): the B-score is 0.13.

On to `CC(C)C(c1nnnn1Cc1ccccc1)N1CCC(C(N)=O)CC1` (stereo not given), for which the B-score was 0.519.

`COc1ccc(C2C(C(C)=O)=C(O)C(=O)N2c2nccs2)cc1` (stereo not given): the B-score was 0.28.

As to `COc1ccc(CCNC(=O)CCCCn2c(=O)[nH]c3ccccc3c2=O)cc1OC`, the B-score was 0.342.

Regarding `O=c1cc(-c2ccccc2)[nH]c2cc(F)ccc12`, the B-score is 4.56 (active).

Regarding `COc1ccc(CN(C(=O)c2cccs2)c2nccs2)cc1OC`, the B-score was 4.52 (active).

For the molecule `Cc1ccc(C(=O)OC2CCCN(C)C2)cc1` (stereo not given), the B-score was 0.17.

For the molecule `O=C(CCC1CCCN(C(=O)Cc2ccc(F)cc2)C1)N1CCN(c2ccccn2)CC1` (stereo not given), the B-score is 2.32.

As to `Oc1ccc2ccccc2c1N=Nc1nccs1`, the B-score is 2.22 (active).

Turning to `O=C(/C=C/c1ccccc1[N+](=O)[O-])OC1CCCCC1=O` (stereo not given), the B-score was 0.69.

For `NS(=O)(=O)c1ccc(NC(=O)/C=C/c2ccccc2Cl)cc1`, the B-score was 0.913.

For `O=C(CN1CCN(S(=O)(=O)/C=C/c2ccccc2)CC1)Nc1ccc(N2CCOCC2)cc1`, the B-score is 1.12.

In the case of `CC(C)OCCCNC(=O)C1CC(=O)N(C2CCCCCCC2)C1` (stereo not given), the B-score was -0.488.

Turning to `COc1ccc(-c2[nH]ncc2CN(C)Cc2cc(C)[nH]n2)c(F)c1`, the B-score is 0.139.

As to `CN(Cc1ccccc1)Cc1ccccc1F`, the B-score is 0.0291.

As for `CCOC(=O)Cc1csc(NC(NC(=O)OCC)(C(F)(F)F)C(F)(F)F)n1`, the B-score is 1.5.

On to `O=C(Cn1nc(CNc2ccc(Cl)cc2)[n+]2c1CCCCC2)c1ccc(Cl)cc1`, for which the B-score was -3.24 (active).

Turning to `Cc1ccccc1-n1nc(SCC(=O)O)sc1=S`, the B-score was -0.00827.

In the case of `Cc1ccc(NC(=O)CN2CCC(C(N)=O)CC2)cc1[N+](=O)[O-]`, the B-score was -0.771.

On to `Cc1ccc(S(=O)(=O)N(C)C2(C)CCS(=O)(=O)C2)cc1` (stereo not given), for which the B-score is 1.47.

For `CCOc1cccc(-n2nnnc2-c2ccc(OC)cc2)c1`, the B-score was 2.1.

`CC(C)OCCCNc1ncnc2c1[nH]c1ccc(F)cc12`: the B-score was -2.49.

Consider `COC(=O)COc1cccc2c(=O)n(CC(=O)NCCc3ccc(OC)c(OC)c3)ccc12`, for which the B-score is -0.562.

In the case of `CC(=O)NC(Cc1ccc(F)c(F)c1)C(=O)NC1CCN(C(=O)c2ccc(C)cc2)CC1` (stereo not given), the B-score is -0.484.

`CCC(C)(C)NC(=O)C(c1ccccn1)N(C(=O)c1csnn1)c1ccccc1` (stereo not given): the B-score was 0.633.

Consider `Cc1ccccc1NC(=S)NNC(=O)c1cccc(Br)c1`, for which the B-score is -1.36.

In the case of `Cc1ccc2nc3n(c(=O)c2c1)CCC3`, the B-score is 0.127.

For `CCOC(=O)Cn1c(N)c(C(=O)OC)sc1=S`, the B-score was -0.216.

With `O=C1CC(=O)Nc2cc(S(=O)(=O)N3CCN(c4cccc(C(F)(F)F)c4)CC3)ccc2N1`, the B-score is -0.0476.

`CN1CCNC(=O)C1CC(=O)N1CC=C(c2ccc(F)cc2)CC1` (stereo not given): the B-score was -0.128.

For `O=S(=O)(NCc1ccco1)c1cnc(Cl)c(Cl)c1`, the B-score is 0.266.

In the case of `CS(=O)(=O)c1ccc2c(c1)SC1=NC(=O)/C(=C/c3ccco3)C(=N)N12`, the B-score was 0.317.

Take `CC1(C)C=C2[C@H]3CC[C@@H]4[C@@]5(C)CCC(=O)C(C)(C)[C@@H]5CC[C@@]4(C)[C@]3(C)CC[C@@]2(C(=O)O)CC1`: the B-score is 3.78 (active).

Turning to `CC(C(=O)NC1CCCC1)N(c1ccc(Oc2ccccc2)cc1)S(C)(=O)=O` (stereo not given), the B-score is -3.71 (active).

In the case of `Cc1ccc(-n2[nH]c(C)c(/C=N/N3C(=O)c4cccc5cccc(c45)C3=O)c2=O)cc1`, the B-score is 3.89 (active).

For the molecule `COC(=O)c1ccc(NCC(=O)N2CCCCCC2)cc1`, the B-score is -0.512.

For the molecule `CS(=O)(=O)N(CC(=O)N/N=C/c1ccccn1)c1ccc(Oc2ccccc2)cc1`, the B-score is -0.000176.

For `Cc1cccc(-n2c(C)cc(/C=N/NC(N)=S)c2C)c1`, the B-score was 2.21.

Regarding `CCOc1ccc2cc(C#N)c(SCC(=O)OC)nc2c1`, the B-score is -0.501.

Consider `O=C(Nn1c(-c2ccccc2)nc2ccccc2c1=O)c1ccc([N+](=O)[O-])cc1`, for which the B-score is 1.18.

In the case of `O=C(COC(=O)c1ccccc1F)Nc1cc(S(=O)(=O)N2CCOCC2)ccc1N1CCCC1`, the B-score is -0.699.

For `COc1ccc(N2CCN(C(=O)COc3ccc4c(C)cc(=O)oc4c3)CC2)cc1`, the B-score is -0.589.

In the case of `CC(C)CN(CC(C)C)CC(O)CN(c1ccccc1)S(=O)(=O)c1ccccc1[N+](=O)[O-]` (stereo not given), the B-score was -2.88 (active).

As to `COc1ccc(S(=O)(=O)NCC2CCCN(C(=O)c3occc3C)C2)cc1` (stereo not given), the B-score was -0.286.

`COc1cc2nc(CN(C)Cc3ccc(F)cc3)[nH]c(=O)c2cc1OC`: the B-score is 0.927.

As for `Cc1cccc2cc(CN(Cc3ccc4c(c3)OCO4)Cc3nnnn3C3CCCC3)c(=O)[nH]c12`, the B-score was 0.0136.

Turning to `O=C(Cc1ccc(Br)cc1)N1CCN(c2ccccn2)CC1`, the B-score was -2.13 (active).

`CCn1c(=N)c(C(=O)NCCCOC)cc2c(=O)n3cccc(C)c3nc21`: the B-score was -1.26.

On to `CCCCCOC(=O)c1ccc(N2C(=O)C3C4C=CC(C4)C3C2=O)cc1` (stereo not given), for which the B-score is -0.208.

Take `CCOc1cc(/C=C(\C#N)c2nc(-c3cccs3)c(NC(C)=O)s2)ccc1O`: the B-score was -2.6 (active).

Turning to `COc1ccc(N(CC(=O)Nc2ccc(C)cc2C)S(=O)(=O)c2ccccc2[N+](=O)[O-])c(OC)c1`, the B-score was -0.208.

As to `CCOC(=O)N1CCN(C(=O)c2ccccc2N(Cc2ccccc2)S(=O)(=O)c2ccc(OC)cc2)CC1`, the B-score was 2.44.

With `COC(=O)CN1C(=O)N/C(=C/c2ccc(OC)c(C)c2OC)C1=O`, the B-score was 1.31.

Regarding `CCOC(=O)C1CCN(S(=O)(=O)c2cc(F)ccc2OC)CC1`, the B-score is -0.346.

On to `Nc1ncnc(Nc2cccc(Cl)c2Cl)n1`, for which the B-score was -0.357.

As for `O=C(CCl)N(Cc1cccc([N+](=O)[O-])c1)c1cccc(Cl)c1`, the B-score is -3.06 (active).
